In PubChem BioAssay (EPA / NIEHS):
The source made the active and inactive calls. The calls were made as follows: active = hit-call score of the fitted dose curve at least 0.9, where 1 is the maximum; inactive = score below 0.9.

read-out: E-selectin (Homo sapiens) (UniProt P16581); assay: BSK_LPS_Eselectin: BioMAP Diversity Plus: LPS Assay for Eselectin Biomarker Activity (AID 2283077); details: primary human HUVEC with PBMC; actives raise or lower the signal
Protocol: BSK_LPS is a cell-based, multiplexed-readout assay that uses umbilical vein endothelium and peripheral blood mononuclear cells, a human vascular primary cell co-culture, with measurements taken at 24 hours after chemical dosing in a 96-well plate.BSK_LPS_Eselectin is an assay component measured in the BSK_LPS assay. It measures E-selectin antibody related to regulation of gene expression using ELISA technology.Data from the assay component BSK_LPS_Eselectin was analyzed into 1 assay endpoint. This assay endpoint, BSK_LPS_Eselectin, was analyzed with bidirectional fitting relative to DMSO as the negative control and baseline of activity. Using a type of binding reporter, gain or loss-of-signal activity can be used to understand changes in the signaling as they relate to the gene SELE. Furthermore, this assay endpoint can be referred to as a primary readout, because this assay has produced multiple assay endpoints where this one serves a signaling function. To generalize the intended target to other relatable targets, this assay endpoint is annotated to the cell adhesion molecules intended target family, where the subfamily is selectins.
The levels of cell surface (or secreted, indicated by the prefix "s") biomarker endpoints were measured by ELISA. Overt cytotoxicity to cells in confluent adherent cultures (all systems other than the BT system) was assessed by measuring total protein levels using sulforhodamine B (SRB) staining in parallel cultures at the time of biomarker measurements, indicated as SRB endpoints. For proliferation assays for adherent cell types, individual cell types are cultured at sub-confluence and relative cell numbers quantified by SRB staining at time points optimized for each system (48 h: 3C and CASM3C systems; 72 h: BT and HDF3CGF systems; 96 h: SAg system). SRB was performed by staining cells with 0.1% SRB after fixation with 10% TCA and reading wells at 560 nm.Viability and proliferation of PBMC (T cells) was quantified by Alamar Blue reduction for the SAg and BT systems. For PBMC viability (referred to as PBMC Cytotoxicity within the assay endpoint names), cells were plated (75,000/well in a 96-well plate) and then chemical samples added for 1 h before addition of activators, SEB and TSST-1 (20 ng/mL final concentration each). Cells were incubated for 90 h. Then, Alamar Blue (20 uL/well) (Invitrogen, Cat DAL1100) was added for 6 h, and the plates were read with a fluorescence microplate reader at 546/580 nm (excitation/emission). For PBMC proliferation, cells were plated and activated as above but incubated for only 16 h prior to addition of Alamar Blue. Plates were read after 6 h.

Sequence of E-selectin (Homo sapiens) (P16581 whole entry, looked up): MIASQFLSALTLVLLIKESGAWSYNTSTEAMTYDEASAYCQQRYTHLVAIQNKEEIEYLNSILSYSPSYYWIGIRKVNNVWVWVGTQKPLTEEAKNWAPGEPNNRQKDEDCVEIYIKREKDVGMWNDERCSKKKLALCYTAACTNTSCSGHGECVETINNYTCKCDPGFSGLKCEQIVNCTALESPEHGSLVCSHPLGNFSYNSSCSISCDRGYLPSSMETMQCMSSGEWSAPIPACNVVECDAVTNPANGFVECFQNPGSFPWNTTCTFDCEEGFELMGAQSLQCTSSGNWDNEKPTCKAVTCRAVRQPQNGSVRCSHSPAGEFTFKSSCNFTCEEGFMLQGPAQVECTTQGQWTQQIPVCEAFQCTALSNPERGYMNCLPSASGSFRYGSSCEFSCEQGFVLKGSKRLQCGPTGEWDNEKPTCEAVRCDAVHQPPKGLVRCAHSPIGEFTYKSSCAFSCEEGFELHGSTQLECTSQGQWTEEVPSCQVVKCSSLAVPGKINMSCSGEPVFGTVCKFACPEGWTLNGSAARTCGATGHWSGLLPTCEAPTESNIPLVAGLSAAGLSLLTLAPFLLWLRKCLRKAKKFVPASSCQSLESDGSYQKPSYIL

SMILES	outcome	AC50
Oc1c(Br)cc(Br)cc1Br	inactive	–
CC(C)O.CC(C)O.OCCN(CCO)CCO.OCCN(CCO)CCO.[Ti]	inactive	–
CC(C)N(C(=O)CCl)c1ccccc1	–	25.4 µM (active)
Cc1ccc(OP(=O)(Oc2ccc(C)cc2C)Oc2ccc(C)cc2C)c(C)c1	inactive	–
Nc1c(Oc2ccccc2)cc(O)c2c1C(=O)c1ccccc1C2=O	inactive	–
Cc1c([N+](=O)[O-])c(C)c([N+](=O)[O-])c(C(C)(C)C)c1[N+](=O)[O-]	inactive	–
Cc1ccccc1OP(=O)(Oc1ccccc1)Oc1ccccc1	–	29.2 µM (active)
CCCCN(CCCC)C(=S)[S-].CCCCN(CCCC)C(=S)[S-].[Ni+2]	inactive	–
COc1ccccc1N	inactive	–
Cc1cc(C(C)(C)c2ccc(O)c(C)c2)ccc1O	inactive	–
COCC(=O)N(c1c(C)cccc1C)[C@H](C)C(=O)OC	inactive	–
O=C(CCl)NCO	inactive	–
Cc1ccc2nc3sc(=O)sc3nc2c1	–	8.18 µM (active)
O=[N+]([O-])c1cccc2ccccc12	inactive	–
Clc1cccc(Cl)c1Cl	inactive	–
Cc1ccccc1OP(=O)(Oc1ccccc1C)Oc1ccccc1C	–	9.59 µM (active)
Oc1c(Cl)cc(Cl)cc1Cl	inactive	–
c1ccc2sc(SNC3CCCCC3)nc2c1	inactive	–
O=C(N[C@H]1CN2CCC1CC2)c1ccc2c(c1)OCCO2	inactive	–
C#CCOC(=O)/C=C(C)/C=C/CC(C)CCCC(C)C (stereo not given)	–	20 µM (active)

SMILES	outcome	AC50
CCN(CC)C(=O)C(Cl)=C(C)OP(=O)(OC)OC	inactive	–
CCOP(=O)(OCC)SCCSCC	inactive	–
C=CC(Cl)CCl (stereo not given)	inactive	–
O=[N+]([O-])c1ccc(Nc2ccccc2)cc1	inactive	–
CCC(C)(C#N)N=NC(C)(C#N)CC (stereo not given)	inactive	–
CN(C)C(=S)S	inactive	–
CCOC(=O)C(SP(=S)(OC)OC)c1ccccc1 (stereo not given)	inactive	–
Cc1cc(C)cc(C)c1	inactive	–
CC1(C)[C@H](C(=O)O[C@H](C#N)c2cccc(Oc3ccccc3)c2)[C@@H]1/C=C(\Cl)C(F)(F)F	inactive	–
Oc1cc(Cl)c(Cl)cc1Cl	–	34.1 µM (active)
O=c1oc2ccccc2c(O)c1C(CC(O)c1ccc(-c2ccc(Br)cc2)cc1)c1ccccc1 (stereo not given)	–	14.3 µM (active)
CCOP(=O)(OCC)OC(=CCl)c1ccc(Cl)cc1Cl	inactive	–
O=C1C=CC(=O)c2ccccc21	–	1.44 µM (active)
OC(Cc1ccccc1Cl)(Cn1[nH]cnc1=S)C1(Cl)CC1 (stereo not given)	inactive	–
NC(=O)CCl	inactive	–
O=S(=O)(c1ccc(Cl)cc1)c1cc(Cl)c(Cl)cc1Cl	inactive	–
O=C(O)C1(c2ccc3c(c2)OC[C@H](Cc2ccc(-c4ccccc4)cc2)[C@H]3O)CCCC1	inactive	–
CCOC(=O)CCN(SN(C)C(=O)Oc1cccc2c1OC(C)(C)C2)C(C)C	inactive	–
CCCCOC(=O)COC(=O)c1ccccc1C(=O)OCCCC	inactive	–
O=C(O)COc1cc(Cl)c(Cl)cc1Cl	inactive	–
